High-throughput results: PubChem BioAssay, National Center for Advancing Translational Sciences (NCATS)
An excerpt weighted towards active compounds, which were near 3.2% of everything screened.
Tau fibril ThT = qHTS for Inhibitors of Tau Fibril Formation, Thioflavin T Binding. Microtubule-associated protein tau (Homo sapiens), P10636. Potency, µM (titrated, usually from 57.4 µM), for the others: at the highest dose activity, negative = inhibition, actives largely listed as inhibitors. recombinant tau K18 P301L, heparin-induced fibrillization, ThT fluorescence. 270,000 compounds, 2.1% hits; note: potency is the fitted concentration of half-maximal effect; % is set by controls: 0 for no effect and ±100 for the full control effect; nearly all actives have a fitted effect of over 55% in size
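ThT emission at 510 nm, taken 1 hr after adding 30 uM dye, quantifies aggregates formed when 20 uM heparin acts on human tau K18 P301L for 6 hr at 37 C.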
Tau fibril FP = qHTS for Inhibitors of Tau Fibril Formation, Fluorescence Polarization. Microtubule-associated protein tau (Homo sapiens), P10636. K18 P301L tau heparin fibrillization, Alexa594 FP, 6 h. Potency, µM (highest dose often 57.7 µM), for inactives: at the highest dose activity, negative = inhibition, hits mostly inhibitors. 280,000 compounds, 0.39% hits. AID 1468, 2008; note: potency is the fitted concentration of half-maximal effect; % is set by controls: 0 for no effect and ±100 for the full control effect; nearly all actives have a fitted effect of over 55% in size
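FP of Alexa 594-tau after heparin (20 uM) induction. Substrate: human K18 P301L, 15 uM unlabeled, 0.24 uM labeled. Buffer 100 mM sodium acetate pH 7. 6 hr, 37 C.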
CBFb RUNX1 block = qHTS Assay for Compounds Blocking the Interaction Between CBF-beta and RUNX1 for the Treatment of Acute Myeloid Leukemia; AlphaScreen CBFb-His/RUNX1-biotin binding, biochemical; Potency, µM (series often up to 59.8 µM), without a hit: at the top dose activity, negative = inhibition, actives largely listed as inhibitors; 230,000 tested, under 10 active; AID 1477, 2009; note: % of control where 0% means no effect
Target sequence (Q01196 whole entry, looked up): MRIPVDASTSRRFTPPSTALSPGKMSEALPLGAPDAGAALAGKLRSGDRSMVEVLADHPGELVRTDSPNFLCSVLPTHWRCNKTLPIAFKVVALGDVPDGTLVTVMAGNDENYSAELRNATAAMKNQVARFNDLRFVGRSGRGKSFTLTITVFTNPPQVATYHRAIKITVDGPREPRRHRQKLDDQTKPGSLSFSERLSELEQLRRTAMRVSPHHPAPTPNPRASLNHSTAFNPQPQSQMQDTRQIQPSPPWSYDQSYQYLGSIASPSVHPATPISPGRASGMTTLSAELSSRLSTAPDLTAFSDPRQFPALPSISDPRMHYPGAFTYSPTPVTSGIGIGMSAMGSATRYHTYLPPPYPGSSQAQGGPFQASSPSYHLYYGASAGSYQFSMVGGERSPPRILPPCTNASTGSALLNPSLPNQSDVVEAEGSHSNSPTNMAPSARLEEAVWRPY
Target sequence (Q13951 whole entry, looked up): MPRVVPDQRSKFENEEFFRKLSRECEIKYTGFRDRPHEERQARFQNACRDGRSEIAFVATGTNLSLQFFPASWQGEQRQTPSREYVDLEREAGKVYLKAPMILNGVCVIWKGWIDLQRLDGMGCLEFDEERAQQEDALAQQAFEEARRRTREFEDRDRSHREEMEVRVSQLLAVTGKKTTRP
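Proteins preincubated together for 20 min at RT before compound addition; 15 min later, nickel and streptavidin beads were added and left 90 min prior to AlphaScreen measurement.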
Tau fluor counter = Counterscreen qHTS for Inhibitors of Tau Fibril Formation, Fluorescence Polarization. tau K18 P301L (four-repeat tau fragment) Alexa594 fluorescence, heparin fibrillization. Potency, µM (highest dose often 57.7 µM), without a hit: at the highest dose activity change, negative = decrease. 280,000 compounds, 0.93% hits. AID 1463, 2008; note: potency is the fitted concentration of half-maximal effect; % is set by controls: 0 for no effect and ±100 for the full control effect; nearly all actives have a fitted effect of over 55% in size
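Human K18 P301L tau (15 uM unlabeled plus 0.24 uM Alexa 594-labeled, final) in 100 mM sodium acetate pH 7 was mixed with compound and 20 uM heparin and incubated 6 hr at 37 C.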
JMJD2E inh = qHTS Assay for Inhibitors of Human Jumonji Domain Containing 2E (JMJD2E); Potency, µM (top dose mostly 57.1 µM), inactives show at the highest dose activity change, negative = inhibition, hits mostly inhibitors; 230,000 compounds, 1.6% hits; Lysine-specific demethylase 4E (Homo sapiens), B2RXH2; JMJD2E catalytic domain, FDH-coupled NADH fluorescence (FDH is formaldehyde dehydrogenase);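 note: potency is the fitted concentration of half-maximal effect; 0% = wells with enzyme and -100% = buffer wells without enzyme; nearly all actives have a fitted effect of over 50% in size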
LMNA splice mod = qHTS Assay for Modulators of Lamin A Splicing. HeLa LMNA splicing GFP/RFP minigene ratio, 48 h. Potency, µM (highest dose often 46.1 µM), inactives show at the highest dose ratio change, negative = inhibition, most hits filed as inhibitors. 200,000 compounds, 0.01% hits. AID 1487, 2009; active = well fitted inhibition curve with a large enough effect in the signal ratio, with a control signal flat, not every such curve was filed as active; inconclusive = small, poorly fitted or top-dose-only effect, or effect the other way, or a change in a side signal; the % refers to the signal ratio; note: potency is the fitted concentration of half-maximal effect; % is set by controls: 0 for no effect and ±100 for the full control effect
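S3 HeLa stable clones carrying a lamin A-EGFP splicing minigene plus DsRed2 were seeded at 600 cells/well in Opti-MEM with 2% FBS, pin-dosed and incubated 48 h at 37°C. Acumen cytometry (488 nm) gave the GFP/RFP total-intensity ratio.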
Numbers without * were called inactive; u = inconclusive; x = not tested or not shown; [ ] = another dose, or the depositor's remark. Unless noted, calls come from the whole dose curve; as a rule, active = well fitted curve in the direction sought with a large enough effect; inconclusive = small, poorly fitted or top-dose-only effect, or another doubt; inactive = no such curve, though single readings can be large; an effect the other way counts as inactive or inconclusive.

SMILES	Tau fibril ThT	Tau fibril FP	CBFb RUNX1 block	Tau fluor counter	JMJD2E inh	LMNA splice mod
Cc1ccc(NC(=O)c2cc(-c3ccco3)nc3ccccc23)cc1S(=O)(=O)N1CCOCC1	-14%	7%	u	u	16µM*	15%[46 µM]
CS(=O)(=O)N(CC(=O)NCC1CCCO1)c1cccc(Cl)c1 (centres undefined)	5µM*	-3%[2.34 µM]	5%	-53%	-22%	u
Cc1cccc(NS(=O)(=O)c2ccc3c(c2)CC(C)N3C(=O)C2CCC2)c1C (centres undefined)	-5%	-3%	x	-17%	x	u
Cc1cc(Nc2ccccc2)n(-c2cccc(Cl)c2)n1	-4%	11%	8%	-26%	-3%	u
CCS(=O)(=O)N1CCCC(C(=O)NCCOC)C1 (centres undefined)	-5%	3%	x	-10%	x	1%[46 µM]
Cc1cc(C)cc(NS(=O)(=O)c2ccc3[nH]cc(C(=O)N4CCCC4)c(=O)c3c2)c1	-2%	-6%	x	-11%	x	x
Cc1nc(NCc2ccccc2)c2nc(-c3ccccc3)n(C3CCN(Cc4ccccc4)C3)c2n1 (centres undefined)	-17%	3%	7%	-19%	u	x
Cc1cccn2c(=O)cc(CSc3nnc(NC(=O)COc4ccccc4)s3)nc12	-2%	-6%	x	-12%	x	-11%[46 µM]
Cc1nc2c(C)cccc2cc1C(=O)N/N=C/c1ccc(C(=O)O)cc1	-7%	10%	3%	6%	-35%	16%[46 µM]
O=C(N/N=C/c1c[nH]c2ccccc12)c1cc(-c2ccccc2)n[nH]1	u	15%	-1%	25µM*[quencher]	-29%	-11%
O=C(N/N=C/c1ccc(Cl)cc1Cl)c1cccc(F)c1	u	-8%	7%	-29%	10%	-5%
Cc1cc(Br)ccc1-n1[nH]c(C)c(C=Nc2cccc3nsnc23)c1=O	14µM*	u	-15%	u	-15%	1%[46 µM]
Cc1cccc(Nc2nc(-c3ccncc3)cs2)c1	u	u	-9%	u	3%	u
O=C(NCc1cccs1)c1ccc2c(c1)N(Cc1cccc(F)c1)C(=O)c1ccccc1S2	0%	-14%	x	-25%	x	7%[46 µM]
Fc1ccc(C2NCCn3cccc32)cc1 (centres undefined)	u	2%	0%	-14%	20µM*	1%
COC(=O)c1sc2ccccc2c1N	u	-3%	12%	-3%	u	-18%
Cc1ccc(OCCN2CCN(CC(O)Cn3c4ccccc4c4ccccc43)CC2)cc1 (centres undefined)	u	-6%	-2%	-28%	8.9µM*	u
Cn1cccc1/C=C1\SC(=Nc2ccccc2)NC1=O	13µM*	1%	-9%	u	0%	x
COC(=O)C1=C(C(=O)OC)[C@@H]2N(Cc3ccccc3)c3ccccc3[C@@]23C[C@@H](C(=O)OC)N(C(=O)NCc2ccccc2)C3=C1	-9%	6%	-8%	-2%	-13%	x
CCC(=O)OCc1cnc(C)c2oc(=O)c(C(=O)Nc3ccc(CC)cc3)cc12	u	0%	x	-16%	x	3%[46 µM]
CSc1ncc(CN2CCc3c([nH]c4ccccc34)C2c2cccc(O)c2)cn1 (centres undefined)	-18%	2%	6%	16µM*[quencher]	u	x
COc1cccc(NC(=O)Cn2c(=O)n(-c3cccc(OC)c3)c(=O)c3c4c(sc32)CCCC4)c1	16%	u	x	-15%	x	x
CC(C)CC1OCCC=CC1C (centres undefined)	-8%[11.5 µM]	4%[11.6 µM]	1%[13.1 µM]	-6%[11.6 µM]	x	x
CCOc1cc(CNc2cccc3ccccc23)cc(Br)c1OCC(=O)NC(C)(C)C	u	14%	-6%	u	u	u
Oc1ccc(/C(Cc2ccccn2)=N\Nc2ccccc2)c(O)c1	u	2%	-7%	11µM*[quencher]	u	u
SMILES	Tau fibril ThT	Tau fibril FP	CBFb RUNX1 block	Tau fluor counter	JMJD2E inh	LMNA splice mod
CCOc1cc(CNc2ccc(N3CCCCC3)cc2)cc(Br)c1OCC(=O)NC(C)(C)C	u	-13%	u	-25%	3.2µM*	u
O=C(CCNC(=O)c1ccccc1)N=Nc1c(O)[nH]c2ccccc12	-12%	0%	10%	2%	0%	-8%[46 µM]
COC(=O)C1=CN(c2cccc(C)c2)C=C(C(=O)OC)C1c1cc(OC)c(O)c([N+](=O)[O-])c1	16µM*	13%	u	u	-15%	7%
COc1ccc(C(=O)/C(C#N)=N/Nc2ccc([N+](=O)[O-])cc2)cc1	4µM*	1%	-13%	u	-24%	u
CCc1cc(=O)[nH]c(-n2[nH]c(-c3ccccc3)cc2=O)n1	-16%	1%	-6%	-8%	-11%	x
O=C(O)c1cccc(N2C(=O)/C(=C/c3ccc([N+](=O)[O-])cc3)C=C2c2ccccc2)c1	6.3µM*	-9%	-2%	u	-23%	x
COc1ccc(/C=N/NC(=O)Cn2nc([N+](=O)[O-])cc2C)c(OC)c1OC	5%	0%	-6%	-3%	4%	x
Cc1nc2cc(-c3ccsc3-n3c(C)ccc3C)[nH]n2c(=O)c1Cl	14µM*	u	u	u	u	11%
CCCCC[C@H](O)/C=C/C=C\C=C\C=C\[C@@H](O)[C@@H](O)CCCC(=O)O	3%	-11%	18%	1%	1%	x
O=C(Nc1ccc(N2CCN(C(=O)c3ccco3)CC2)cc1)c1ccco1	u	4%	-18%	-5%	4%	10%[46 µM]
COc1ccccc1Nc1nn2c(=O)c3ccc(C(=O)NCCC4=CCCCC4)cc3nc2s1	u	-5%	x	-7%	x	x
Cc1cc(C)c(C(=O)/C=C/c2ccco2)c(=O)[nH]1	22µM*	u	u	-23%	u	16%[46 µM]
COc1cc(/C=C/C(=O)N2CCCN(C(=O)/C=C/c3cc(OC)c(OC)c(OC)c3)CC2)cc(OC)c1OC	-3%	0%	10%	5%	-21%	-2%[46 µM]
CCN(c1ccc(OC)cc1)S(=O)(=O)c1ccc2[nH]c3c(c2c1)CCCCC3	-7%	1%	x	10µM*[quencher]	x	u
Cc1cccc(NC(=O)COc2ccc(/C=C\c3[nH]c(=O)[nH]c(=O)c3[N+](=O)[O-])cc2)c1	10µM*	-6%	-5%	0%	-30%	-4%[46 µM]
